{"source": "PubChem BioAssay"}
{"assay": "binders of probe aFGF10 on microarray, primary screen, stem cell growth factor project, biochemical, small-molecule microarray, fluorescence 635/667 (AID 1071);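 further: score merges 667 nm spot intensity and signal to noise from triplicate slides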", "conditions": "higher = more signal"}
{"compound": "O=C1c2ccccc2[C@](Cc2ccccc2I)(C(=O)O)[C@H](c2ccc(CO)cc2)N1Cc1ccccc1C(F)(F)F", "composite z-score": -0.278}
{"compound": "C=CCN1C(=O)[C@@]2(O[C@@H](CCO)[C@H]([Si](C)(C)c3ccc(OC)cc3)[C@H]2C)c2cc(NC(C)=O)ccc21", "composite z-score": 1.19}
{"compound": "O=C1O[C@@H](c2ccccc2)[C@@H](c2ccccc2)N2[C@@H](c3ccc(O)cc3)[C@]3(C(=O)Nc4ccccc43)[C@@H](C(=O)NC[C@H](O)c3ccccc3)[C@H]12", "composite z-score": 0.0271}
{"compound": "C=C(CCCC)C(=O)CC[C@@H](OC(=O)c1ccccc1-c1ccccc1C(=O)O)c1ccc(CO)o1", "composite z-score": 0.45}
{"compound": "COCCOC(=O)N1C(=O)[C@@]2(c3cc(C#CCCO)ccc31)[C@H](c1ccc(O)cc1)N1[C@H](c3ccccc3)[C@H](c3ccccc3)OC(=O)[C@H]1[C@@H]2C(=O)N1CCCCCCC1", "composite z-score": 1.04}
{"compound": "O=C(NCC(O)CO)[C@]1(CCS(=O)(=O)c2ccccc2)N=C(c2ccc(OCCCO)cc2)O[C@@H]1c1ccccc1", "note": "(stereo not given in full)", "composite z-score": -0.299}
{"compound": "CC(C)NC(=O)[C@@H]1c2ccccc2C(=O)N(C2CCCCC2)[C@H]1c1ccc(CO)cc1", "composite z-score": 0.74}
{"compound": "CCOC(=O)C=Cc1cccc(OC)c1O", "composite z-score": -0.572}
{"compound": "NC(=O)NCC#Cc1ccc2c(c1)[C@]1(C(=O)N2)[C@H](C(=O)NC[C@H](O)c2ccccc2)[C@H]2C(=O)O[C@H](c3ccccc3)[C@H](c3ccccc3)N2[C@@H]1c1ccccc1OCCO", "composite z-score": 0.0263}
{"compound": "CN1C(=O)C2C(C1=O)C1C=C(c3ccc(CO)cc3)C2C(C2CC2)N1Cc1cc2c(cc1Br)OCO2", "note": "(stereo not given)", "composite z-score": 0.561}
{"compound": "O=C1OCCC/C=C\\[C@H]2OC34C=CCN(Cn5nnc6ccccc65)C(=O)[C@H]3N(CCCO)C(=O)[C@@H]4C12", "note": "(stereo not given in full)", "composite z-score": -1}
{"compound": "CC(C)N1C(=O)c2ccccc2[C@](C)(C(=O)NC2CC2)[C@@H]1c1ccc(CO)cc1", "composite z-score": -0.0282}
{"compound": "O=C1C2C=CC(C(O)CCc3ccccc3)N(Nc3ccccc3)C2C(=O)N1c1ccccc1", "note": "(stereo not given)", "composite z-score": 0.83}
{"compound": "O=C1O[C@H](c2ccccc2)[C@H](c2ccccc2)N2[C@H]1[C@@H](C(=O)N1CCCCCCC1)[C@]1(C(=O)Nc3ccc(C#CC4=CCCCC4)cc31)[C@H]2c1ccc(O)cc1", "composite z-score": 1.46}
{"compound": "CC(C)OC(=O)C1=CCC(c2cccc(Cl)c2)O1", "note": "(stereo not given)", "composite z-score": -0.348}
{"compound": "C=CCN1C(=O)[C@@]2(O[C@@H](CCO)[C@H]([Si](C)(C)c3ccc(OC)cc3)[C@H]2C)c2cc(N3C(=O)COc4ccccc43)ccc21", "composite z-score": 1.02}
{"compound": "C=CCC(OC(C)=O)[C@@H]1[C@@H](N(Cc2ccc(-c3ccccc3)cc2)C(=O)c2ccc(C)cc2)c2cc(OCCCO)ccc2N1C(=O)c1ccc2ccccc2n1", "note": "(stereo not given in full)", "composite z-score": 0.199}
{"compound": "COCCOC(=O)N1C(=O)[C@@]2(c3cc(C#CC4=CCCCC4)ccc31)[C@H](c1ccc(OCCO)cc1)N1[C@H](c3ccccc3)[C@H](c3ccccc3)OC(=O)[C@H]1[C@@H]2C(=O)Nc1nc2ccccc2s1", "composite z-score": 0.854}
{"compound": "O=[N+]([O-])c1ccc(C[n+]2ccc(CCCO)cc2)o1", "composite z-score": 0.758}
{"compound": "C=C(C)[C@@H]1CC=C(C(O)C2C=CC3C(=O)N(Cc4ccccc4)C(=O)C3N2n2cnnc2)CC1", "note": "(stereo not given in full)", "composite z-score": -0.215}
{"compound": "CCCNC(=O)[C@@]1(C)c2ccccc2C(=O)N(Cc2cc(F)cc(C(F)(F)F)c2)[C@H]1c1ccc(CO)cc1", "composite z-score": -0.104}
{"compound": "CO[C@H]1O[C@H](CO)[C@@H](OC(=O)Nc2cccc(F)c2)[C@H](OC(=O)Nc2ccccc2-c2ccccc2)[C@@H]1OC(=O)Nc1ccccc1-c1ccccc1", "composite z-score": 0.669}
{"compound": "CCOC(=O)N1C(c2ccc(OCCCO)cc2)=NC(C(=O)OC)N1C(=O)OCC", "note": "(stereo not given)", "composite z-score": 0.683}
{"compound": "COCCCNC(=O)[C@@]1(Cc2ccccc2I)c2ccccc2C(=O)N(Cc2ccccc2)[C@H]1c1ccc(CO)cc1", "composite z-score": -0.487}
{"compound": "COc1ccc(C#Cc2ccc3c(c2)[C@]2(C(=O)N3)[C@H](C(=O)N3CCN(c4ncccn4)CC3)[C@H]3C(=O)O[C@H](c4ccccc4)[C@H](c4ccccc4)N3[C@@H]2c2ccc(O)cc2)cc1", "composite z-score": 0.207}
{"compound": "CN(C)CCCC[C@@H]1NC(=O)[C@@H]2C[C@H](C(=O)NCc3ccc(F)cc3)[C@H](c3cccc(OCCO)c3)N2C1=O", "composite z-score": 0.738}
{"compound": "O=C1O[C@@H](c2ccccc2)[C@@H](c2ccccc2)N2[C@@H](c3ccc(O)cc3)[C@]3(C(=O)Nc4ccc(C#CCCO)cc43)[C@@H](C(=O)O)[C@H]12", "composite z-score": 0.306}
{"compound": "CC(C)NC(=O)[C@@]1(c2ccc([N+](=O)[O-])cc2)CC(=O)N(C(C)C)[C@@H]1c1ccc(CO)cc1", "composite z-score": -0.218}
{"compound": "C=CCC(OC(C)=O)[C@@H]1[C@@H](N(Cc2ccc(-c3cccc(C(F)(F)F)c3)o2)C(=O)Cc2ccc(OC)cc2)c2cc(OCCCO)ccc2N1C(=O)Cc1ccc(OC)cc1", "note": "(stereo not given in full)", "composite z-score": -0.118}
{"compound": "C[n+]1ccc2ccc(O)cc2c1", "composite z-score": 0.0493}
{"compound": "C=C(CCCC)/C(=C/C[C@H](OC(C)=O)c1ccc(CO)o1)c1cc(C(=O)OC)ccc1OC", "composite z-score": 0.525}
{"compound": "COCCOC(=O)N1C(=O)[C@@]2(c3cc(C#Cc4ccc(OC)cc4)ccc31)[C@H](c1ccc(OCCO)cc1)N1[C@H](c3ccccc3)[C@H](c3ccccc3)OC(=O)[C@H]1[C@@H]2C(=O)N1CCc2cc(OC)c(OC)cc2C1", "composite z-score": 0.214}
{"compound": "CC(C)C(O)C1C=CC2C(=O)N(C)C(=O)C2N1N1CCCCC1", "note": "(stereo not given)", "composite z-score": 0.651}
{"compound": "CCN(CC)c1ccc(N2CC=CC34O[C@@H]5C=CCOC(=O)[C@@H]5[C@H]3C(=O)N(CCCCCO)[C@@H]4C2=O)cc1", "note": "(stereo not given in full)", "composite z-score": -0.39}
{"compound": "Cc1cc(C)c(C(O)C2C=CC3C(=O)NC(=O)C3N2Nc2ccccn2)c(C)c1", "note": "(stereo not given)", "composite z-score": 0.0012}
